Results on three sequences are retold here after PMC7862700, “An all-to-all approach to the identification of sequence-specific readers for epigenetic DNA modifications on cytosine”.

Test in all cases: DAPPL (digital affinity profiling via proximity ligation, sequencing); 10 mM Tris-HCl pH 7.5, 50 mM NaCl, 1 mM DTT, 4% glycerol, room temperature, 30 min; GST-TFs on glutathione beads, 16-mer random dsDNA library, 0.1% formaldehyde crosslink after washing; high values mean tight binding
What all share (conditions): protein: recombinant; tags: N-terminal GST; dsDNA, one strand shown

In one experiment the target is T1, FLI1 (Homo sapiens, UniProt Q01543 1-452).
T1 sequence: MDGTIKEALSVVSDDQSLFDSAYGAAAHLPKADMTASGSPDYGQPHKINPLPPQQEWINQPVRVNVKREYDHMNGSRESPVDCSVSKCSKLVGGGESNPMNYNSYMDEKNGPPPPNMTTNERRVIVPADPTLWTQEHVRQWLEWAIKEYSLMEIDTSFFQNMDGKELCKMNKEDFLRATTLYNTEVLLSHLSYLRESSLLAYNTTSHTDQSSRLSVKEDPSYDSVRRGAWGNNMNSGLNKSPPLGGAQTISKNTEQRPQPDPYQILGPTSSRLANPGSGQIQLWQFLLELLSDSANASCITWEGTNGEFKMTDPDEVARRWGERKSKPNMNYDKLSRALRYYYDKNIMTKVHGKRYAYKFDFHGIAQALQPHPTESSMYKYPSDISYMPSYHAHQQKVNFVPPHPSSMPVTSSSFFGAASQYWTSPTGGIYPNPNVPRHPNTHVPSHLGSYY
Put shortly: (§1)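 Sequencing on an Illumina NextSeq500 followed washing, crosslinking with 0.1% formaldehyde, proximity ligation (BsaI/T4 ligase, 1 h, 37 °C) and PCR amplification of pools that had been incubated for 30 min at room temperature with 200 nmole of a random double-stranded 16-mer DNA library in Tris/NaCl/DTT/glycerol buffer. Each pool held DNA-barcoded human transcription factors, expressed in yeast as GST fusions and captured on glutathione beads, plus a tag-only sample. Binding signal is a hexamer's read frequency for a factor divided by its frequency in the tag-only sample.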

Another experiment deals with T2, ELK1 (Homo sapiens, UniProt P19419 1-428).
T2 sequence: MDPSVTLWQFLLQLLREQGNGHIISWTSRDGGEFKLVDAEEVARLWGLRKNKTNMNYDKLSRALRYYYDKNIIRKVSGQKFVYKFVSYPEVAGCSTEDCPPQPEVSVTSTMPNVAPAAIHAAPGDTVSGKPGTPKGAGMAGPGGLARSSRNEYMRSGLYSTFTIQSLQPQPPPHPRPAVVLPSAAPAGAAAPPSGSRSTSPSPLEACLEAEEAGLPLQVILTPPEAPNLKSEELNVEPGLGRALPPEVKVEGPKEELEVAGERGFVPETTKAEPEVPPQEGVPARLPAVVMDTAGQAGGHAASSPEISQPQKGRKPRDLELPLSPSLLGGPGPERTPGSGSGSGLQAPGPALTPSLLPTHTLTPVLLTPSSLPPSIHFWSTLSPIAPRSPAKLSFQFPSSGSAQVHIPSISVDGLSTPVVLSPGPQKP
In outline: as §1

The target of a further experiment is T3, ERG (Homo sapiens, UniProt P11308 1-479).
T3 sequence: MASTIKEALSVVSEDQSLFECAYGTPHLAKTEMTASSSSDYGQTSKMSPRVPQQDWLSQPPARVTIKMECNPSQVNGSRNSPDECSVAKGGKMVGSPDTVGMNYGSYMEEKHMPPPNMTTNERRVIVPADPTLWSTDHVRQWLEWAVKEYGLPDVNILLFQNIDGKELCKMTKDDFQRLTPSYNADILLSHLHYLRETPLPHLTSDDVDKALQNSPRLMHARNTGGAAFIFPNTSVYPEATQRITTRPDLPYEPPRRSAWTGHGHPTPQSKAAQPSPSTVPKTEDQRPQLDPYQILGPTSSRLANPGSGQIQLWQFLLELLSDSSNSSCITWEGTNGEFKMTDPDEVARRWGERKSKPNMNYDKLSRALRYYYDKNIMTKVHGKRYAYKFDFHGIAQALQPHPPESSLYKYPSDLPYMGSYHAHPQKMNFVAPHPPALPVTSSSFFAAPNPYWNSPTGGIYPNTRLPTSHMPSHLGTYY
In outline:
as §1

Another experiment has as its target ELF1 (Homo sapiens, UniProt P32519 1-619). In outline: as §1
The target in a further experiment is T4, EHF (Homo sapiens, UniProt Q9NZC4 1-300).
T4 sequence: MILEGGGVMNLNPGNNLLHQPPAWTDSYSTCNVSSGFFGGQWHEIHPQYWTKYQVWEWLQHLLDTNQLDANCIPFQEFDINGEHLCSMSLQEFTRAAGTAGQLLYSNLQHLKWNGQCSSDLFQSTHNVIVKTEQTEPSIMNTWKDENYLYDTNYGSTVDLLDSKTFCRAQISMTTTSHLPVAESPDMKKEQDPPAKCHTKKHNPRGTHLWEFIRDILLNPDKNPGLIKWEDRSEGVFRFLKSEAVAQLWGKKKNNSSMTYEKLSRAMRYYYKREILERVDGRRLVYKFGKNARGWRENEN
Put shortly:
as §1

In the next experiment the target is T5, FEV (Homo sapiens, UniProt Q99581 1-238).
T5 sequence: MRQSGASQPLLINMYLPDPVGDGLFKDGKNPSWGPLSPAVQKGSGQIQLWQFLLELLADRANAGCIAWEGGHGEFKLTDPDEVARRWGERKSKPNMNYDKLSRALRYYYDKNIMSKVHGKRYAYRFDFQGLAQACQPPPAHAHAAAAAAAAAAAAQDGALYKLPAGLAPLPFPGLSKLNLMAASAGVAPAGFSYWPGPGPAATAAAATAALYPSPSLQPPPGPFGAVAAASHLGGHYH
In outline:
as §1

A further experiment deals with ETV5 (Homo sapiens, UniProt P41161 1-510). Put shortly: as §1
Chain of ETV5 (P41161 whole entry): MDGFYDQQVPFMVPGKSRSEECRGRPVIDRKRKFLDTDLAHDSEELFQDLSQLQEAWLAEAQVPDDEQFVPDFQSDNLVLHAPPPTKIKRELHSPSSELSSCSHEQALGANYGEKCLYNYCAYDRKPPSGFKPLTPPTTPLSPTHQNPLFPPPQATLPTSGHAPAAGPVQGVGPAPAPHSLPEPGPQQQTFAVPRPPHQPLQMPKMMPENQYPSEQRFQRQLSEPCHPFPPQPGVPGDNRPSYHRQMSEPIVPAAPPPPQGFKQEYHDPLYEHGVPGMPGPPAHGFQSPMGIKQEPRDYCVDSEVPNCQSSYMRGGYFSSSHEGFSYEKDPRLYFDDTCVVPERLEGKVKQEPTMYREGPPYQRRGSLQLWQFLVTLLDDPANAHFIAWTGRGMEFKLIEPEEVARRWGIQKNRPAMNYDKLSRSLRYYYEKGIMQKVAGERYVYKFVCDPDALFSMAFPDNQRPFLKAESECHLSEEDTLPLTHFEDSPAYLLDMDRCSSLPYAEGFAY
In the next experiment the target is T6, SPIC (Homo sapiens, UniProt Q8N5J4 1-248).
T6 sequence: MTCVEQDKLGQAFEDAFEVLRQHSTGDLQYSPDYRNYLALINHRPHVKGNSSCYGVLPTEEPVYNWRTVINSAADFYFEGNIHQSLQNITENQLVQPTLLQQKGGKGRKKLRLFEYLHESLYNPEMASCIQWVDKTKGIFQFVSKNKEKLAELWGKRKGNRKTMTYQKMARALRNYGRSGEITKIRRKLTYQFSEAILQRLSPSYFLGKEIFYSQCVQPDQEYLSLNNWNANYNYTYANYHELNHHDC
Put shortly:
as §1

For another experiment, the target named is ELF4 (Homo sapiens, UniProt Q99607 1-663). In outline: as §1
Chain of ELF4 (Q99607 whole entry): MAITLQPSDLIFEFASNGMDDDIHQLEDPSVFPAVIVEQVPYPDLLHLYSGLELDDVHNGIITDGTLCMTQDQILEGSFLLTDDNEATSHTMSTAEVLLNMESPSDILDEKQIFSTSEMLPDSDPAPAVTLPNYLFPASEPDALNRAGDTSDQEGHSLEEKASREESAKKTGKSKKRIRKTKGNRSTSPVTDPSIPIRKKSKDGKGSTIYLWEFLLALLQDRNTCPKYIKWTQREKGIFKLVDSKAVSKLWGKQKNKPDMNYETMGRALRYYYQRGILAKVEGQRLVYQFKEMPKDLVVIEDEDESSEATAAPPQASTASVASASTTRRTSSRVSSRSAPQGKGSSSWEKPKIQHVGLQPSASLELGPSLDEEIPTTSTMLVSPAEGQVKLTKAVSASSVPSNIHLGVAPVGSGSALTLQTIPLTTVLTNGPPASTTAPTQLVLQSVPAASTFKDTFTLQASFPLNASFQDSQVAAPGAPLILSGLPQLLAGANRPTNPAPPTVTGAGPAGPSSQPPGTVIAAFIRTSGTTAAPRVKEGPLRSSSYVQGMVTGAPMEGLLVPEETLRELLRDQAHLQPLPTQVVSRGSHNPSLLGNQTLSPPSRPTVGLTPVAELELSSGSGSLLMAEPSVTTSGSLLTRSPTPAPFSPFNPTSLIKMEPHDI
The next experiment addresses T7, ELK4 (Homo sapiens, UniProt P28324-2 1-405).
T7 sequence: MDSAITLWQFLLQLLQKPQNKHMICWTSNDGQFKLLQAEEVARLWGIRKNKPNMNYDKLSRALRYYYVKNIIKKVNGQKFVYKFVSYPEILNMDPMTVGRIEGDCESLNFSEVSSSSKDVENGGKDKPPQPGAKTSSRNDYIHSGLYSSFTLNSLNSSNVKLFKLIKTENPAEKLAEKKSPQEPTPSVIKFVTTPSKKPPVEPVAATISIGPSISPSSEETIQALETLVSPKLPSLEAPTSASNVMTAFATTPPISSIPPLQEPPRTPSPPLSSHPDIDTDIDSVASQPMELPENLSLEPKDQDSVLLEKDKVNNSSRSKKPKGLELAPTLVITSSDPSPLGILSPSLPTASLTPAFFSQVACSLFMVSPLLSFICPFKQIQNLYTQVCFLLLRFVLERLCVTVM
Put shortly:
as §1

Another experiment addresses T8, ETV2 (Homo sapiens, UniProt O00321 1-342).
T8 sequence: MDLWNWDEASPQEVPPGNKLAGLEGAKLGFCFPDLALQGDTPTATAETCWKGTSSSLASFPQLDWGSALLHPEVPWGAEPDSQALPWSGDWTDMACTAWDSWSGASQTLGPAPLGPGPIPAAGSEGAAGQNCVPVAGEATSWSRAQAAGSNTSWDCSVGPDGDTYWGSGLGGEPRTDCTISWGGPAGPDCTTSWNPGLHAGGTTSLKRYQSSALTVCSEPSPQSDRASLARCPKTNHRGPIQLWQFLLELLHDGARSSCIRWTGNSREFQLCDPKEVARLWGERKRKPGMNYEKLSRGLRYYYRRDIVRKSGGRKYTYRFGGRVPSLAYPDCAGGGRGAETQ
In outline:
as §1

Another experiment concerns the target T9, ELF3 (Homo sapiens, UniProt P78545 1-371).
T9 sequence: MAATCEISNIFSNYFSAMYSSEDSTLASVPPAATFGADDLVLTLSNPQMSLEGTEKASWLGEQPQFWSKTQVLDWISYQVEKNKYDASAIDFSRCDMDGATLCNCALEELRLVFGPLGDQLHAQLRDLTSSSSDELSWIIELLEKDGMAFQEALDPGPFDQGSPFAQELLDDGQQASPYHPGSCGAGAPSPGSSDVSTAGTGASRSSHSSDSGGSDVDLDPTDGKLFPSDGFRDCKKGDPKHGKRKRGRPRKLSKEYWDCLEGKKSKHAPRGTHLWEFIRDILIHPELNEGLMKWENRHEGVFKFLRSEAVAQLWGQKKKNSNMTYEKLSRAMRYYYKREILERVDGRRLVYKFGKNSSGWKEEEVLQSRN
Put shortly: as §1

The next experiment addresses SPI1 (Homo sapiens, UniProt P17947 1-270). Put shortly: as §1
Another experiment has as its target SPIB (Homo sapiens, UniProt Q01892 1-262). Put shortly:
as §1

The target in the next experiment is T10, ELK3 (Homo sapiens, UniProt P41970 1-407).
T10 sequence: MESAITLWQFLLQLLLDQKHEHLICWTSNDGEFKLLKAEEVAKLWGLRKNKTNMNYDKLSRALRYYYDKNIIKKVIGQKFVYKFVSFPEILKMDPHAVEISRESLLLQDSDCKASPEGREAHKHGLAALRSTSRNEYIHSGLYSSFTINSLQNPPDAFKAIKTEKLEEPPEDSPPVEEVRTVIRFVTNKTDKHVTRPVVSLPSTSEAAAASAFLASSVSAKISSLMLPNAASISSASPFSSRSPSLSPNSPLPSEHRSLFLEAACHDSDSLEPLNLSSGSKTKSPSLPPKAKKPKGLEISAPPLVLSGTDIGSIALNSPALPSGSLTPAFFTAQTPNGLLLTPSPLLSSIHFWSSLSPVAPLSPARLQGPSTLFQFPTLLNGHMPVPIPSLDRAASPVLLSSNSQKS
In outline:
as §1

A further experiment addresses ETV1 (Homo sapiens, UniProt P50549 1-477). Put shortly:
as §1

Another experiment addresses T11, GABPA (Homo sapiens, UniProt Q06546 1-454).
T11 sequence: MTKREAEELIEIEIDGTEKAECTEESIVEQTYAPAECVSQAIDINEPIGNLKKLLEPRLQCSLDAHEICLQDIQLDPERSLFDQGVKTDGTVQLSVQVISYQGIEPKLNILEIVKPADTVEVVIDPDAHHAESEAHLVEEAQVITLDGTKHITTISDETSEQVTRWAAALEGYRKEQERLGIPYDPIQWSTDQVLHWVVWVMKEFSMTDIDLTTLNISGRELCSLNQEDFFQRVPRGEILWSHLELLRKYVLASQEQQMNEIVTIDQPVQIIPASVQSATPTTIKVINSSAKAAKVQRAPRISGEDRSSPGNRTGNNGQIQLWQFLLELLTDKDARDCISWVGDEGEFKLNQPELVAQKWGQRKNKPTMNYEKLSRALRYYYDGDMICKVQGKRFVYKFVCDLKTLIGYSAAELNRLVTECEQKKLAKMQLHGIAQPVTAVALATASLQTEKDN
In outline:
as §1

Chain of ELF1 (P32519 whole entry): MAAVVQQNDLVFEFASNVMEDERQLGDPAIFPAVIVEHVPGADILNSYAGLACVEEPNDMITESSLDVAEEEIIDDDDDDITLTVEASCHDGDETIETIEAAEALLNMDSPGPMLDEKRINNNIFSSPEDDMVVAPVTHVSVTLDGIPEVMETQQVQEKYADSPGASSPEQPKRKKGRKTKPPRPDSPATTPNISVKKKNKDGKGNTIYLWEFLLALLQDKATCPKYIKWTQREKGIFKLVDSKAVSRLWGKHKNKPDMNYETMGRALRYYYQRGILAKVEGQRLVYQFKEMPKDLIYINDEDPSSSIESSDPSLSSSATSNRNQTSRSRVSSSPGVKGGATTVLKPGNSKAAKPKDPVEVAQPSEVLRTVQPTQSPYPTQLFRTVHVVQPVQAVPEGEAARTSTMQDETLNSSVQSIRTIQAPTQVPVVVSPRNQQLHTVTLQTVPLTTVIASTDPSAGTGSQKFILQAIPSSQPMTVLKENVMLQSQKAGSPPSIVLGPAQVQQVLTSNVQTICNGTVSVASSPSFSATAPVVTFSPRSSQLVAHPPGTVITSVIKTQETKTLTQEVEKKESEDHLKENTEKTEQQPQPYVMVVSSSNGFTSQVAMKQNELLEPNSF
Chain of ETV1 (P50549 whole entry): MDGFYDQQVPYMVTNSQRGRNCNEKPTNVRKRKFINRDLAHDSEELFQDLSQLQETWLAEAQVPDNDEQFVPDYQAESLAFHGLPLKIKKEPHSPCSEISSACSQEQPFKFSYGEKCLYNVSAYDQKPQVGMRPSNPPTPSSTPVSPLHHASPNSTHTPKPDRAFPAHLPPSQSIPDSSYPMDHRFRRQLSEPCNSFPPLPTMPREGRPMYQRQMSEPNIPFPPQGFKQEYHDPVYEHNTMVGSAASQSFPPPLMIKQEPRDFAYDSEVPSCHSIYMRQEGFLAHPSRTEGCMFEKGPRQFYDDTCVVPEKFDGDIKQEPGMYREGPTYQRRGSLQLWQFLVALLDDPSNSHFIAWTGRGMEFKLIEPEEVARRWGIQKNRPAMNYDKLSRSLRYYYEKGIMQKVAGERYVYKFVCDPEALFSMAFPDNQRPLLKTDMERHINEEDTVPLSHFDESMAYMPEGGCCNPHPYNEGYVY
Chain of SPIB (Q01892 whole entry): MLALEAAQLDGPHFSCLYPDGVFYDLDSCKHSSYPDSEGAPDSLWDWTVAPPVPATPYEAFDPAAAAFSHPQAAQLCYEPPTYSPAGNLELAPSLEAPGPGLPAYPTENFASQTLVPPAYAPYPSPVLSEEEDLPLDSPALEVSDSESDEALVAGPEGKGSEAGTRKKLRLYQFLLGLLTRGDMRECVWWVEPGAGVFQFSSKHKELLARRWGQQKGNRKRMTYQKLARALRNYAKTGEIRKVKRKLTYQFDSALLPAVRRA

On to ACACCA, for which the binding signal with FLI1 was 1.01 fold enrichment (6-mer frequency, TF over GST control); in the experiment with ELK1 it was 1.15 fold enrichment (6-mer frequency, TF over GST control); with ERG, 1.01 fold enrichment (6-mer frequency, TF over GST control); with ELF1, 1.05 fold enrichment (6-mer frequency, TF over GST control); with EHF, 1.04 fold enrichment (6-mer frequency, TF over GST control); with FEV, 1.03 fold enrichment (6-mer frequency, TF over GST control). Also, the binding signal is 1.04 fold enrichment (6-mer frequency, TF over GST control) with ETV5; 1.13 fold enrichment (6-mer frequency, TF over GST control) with SPIC; 1.02 fold enrichment (6-mer frequency, TF over GST control) with ELF4; 1.08 fold enrichment (6-mer frequency, TF over GST control) with ELK4; 1.05 fold enrichment (6-mer frequency, TF over GST control) in the experiment with ETV2; 1.01 fold enrichment (6-mer frequency, TF over GST control) in the experiment with ELF3.

On to CCGGTC, for which the binding signal with FLI1 is 1.17 fold enrichment (6-mer frequency, TF over GST control); in the experiment with ELK1, 1.18 fold enrichment (6-mer frequency, TF over GST control); with ERG, 1.3 fold enrichment (6-mer frequency, TF over GST control); with ELF1, 1.14 fold enrichment (6-mer frequency, TF over GST control); with EHF it was 1.1 fold enrichment (6-mer frequency, TF over GST control); with SPI1, 1.01 fold enrichment (6-mer frequency, TF over GST control). For the same sequence, the binding signal with SPIB is 1.08 fold enrichment (6-mer frequency, TF over GST control); with ELK3, 1.18 fold enrichment (6-mer frequency, TF over GST control); in the experiment with FEV it was 1.62 fold enrichment (6-mer frequency, TF over GST control); with ETV5, 1.22 fold enrichment (6-mer frequency, TF over GST control); with SPIC, 1.01 fold enrichment (6-mer frequency, TF over GST control); with ELF4, 1.08 fold enrichment (6-mer frequency, TF over GST control). For the same sequence, the binding signal in the experiment with ELK4 is 1.18 fold enrichment (6-mer frequency, TF over GST control); in the experiment with ETV2, 1.08 fold enrichment (6-mer frequency, TF over GST control); with ELF3 it was 1.14 fold enrichment (6-mer frequency, TF over GST control); in the experiment with ETV1 it was 1.17 fold enrichment (6-mer frequency, TF over GST control).

As to GCAATA, the binding signal is 1.02 fold enrichment (6-mer frequency, TF over GST control) with FLI1; 1.1 fold enrichment (6-mer frequency, TF over GST control) in the experiment with ELK1; 1.02 fold enrichment (6-mer frequency, TF over GST control) with GABPA; 1.05 fold enrichment (6-mer frequency, TF over GST control) with ELF1; 1.07 fold enrichment (6-mer frequency, TF over GST control) with EHF; 1.07 fold enrichment (6-mer frequency, TF over GST control) with ETV5. In addition, the binding signal with SPIC was 1.16 fold enrichment (6-mer frequency, TF over GST control); with ELF4 it was 1.07 fold enrichment (6-mer frequency, TF over GST control); in the experiment with ELK4, 1.11 fold enrichment (6-mer frequency, TF over GST control); with ETV2 it was 1.01 fold enrichment (6-mer frequency, TF over GST control); with ELF3 it was 1.09 fold enrichment (6-mer frequency, TF over GST control); with ETV1, 1.07 fold enrichment (6-mer frequency, TF over GST control).
